Results: PubChem BioAssay AID1159580 (chemical genetic matrix, 2015)
Screen size: about 5,500 compounds; about 2,000 (36%) were called active. Roughly 18% stayed inconclusive and do not appear here. No stated cut-off is given here; in the data, active means normalized growth mostly below about 0.91 (no sharp cut-off); inconclusive means no clear call, values can overlap the other calls; inactive means mostly above about 0.92. This is one part of the list.

Assay: chemical genetic growth profiling, strain panel (AID 1159580);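 further: tested at 20 µM; growth read once vehicle control cultures reached saturation at 30 °C; 1 = growth at the plate median or of vehicle wells; lower values mean less growth of the strain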
Conditions: growth OD

Measured: normalized growth

O=C(O)c1ccccc1-c1c2cc(Br)c(=O)cc-2oc2[c]([Hg])c(O)c(Br)cc12
inactive: S. cerevisiae deletion strains, locus YKL009W, strain mrt4, active compounds read low 0.924 | S. cerevisiae deletion strains, locus YKR026C, strain gcn3, active compounds read low 1.05 | S. cerevisiae deletion strains, locus YKR091W, strain srl3, active compounds read low 1.04 | S. cerevisiae deletion strains, locus YLL001W, strain dnm1, active compounds read low 1.03 | S. cerevisiae deletion strains, locus YLL026W, active compounds read low 1.04 | S. cerevisiae deletion strains, locus YLL041C, strain sdh2, active compounds read low 1.02 | S. cerevisiae deletion strains, locus YLR027C, strain aat2, active compounds read low 1.04 | S. cerevisiae deletion strains, locus YLR039C, strain RIC1, active compounds read low 0.949 | S. cerevisiae deletion strains, locus YLR058C, strain SHM2, active compounds read low 0.992 | S. cerevisiae deletion strains, locus YLR221C, strain rsa3, active compounds read low 1 | S. cerevisiae deletion strains, locus YLR258W, strain gsy2, active compounds read low 1.04 | S. cerevisiae deletion strains, locus YLR262C, strain YPT6 (second series), active compounds read low 1.09 | S. cerevisiae deletion strains, locus YLR262C, strain YPT6, active compounds read low 0.68 | S. cerevisiae deletion strains, locus YLR320W, strain mms22, active compounds read low 1.02 | S. cerevisiae deletion strains, locus YLR342W, strain FKS1, active compounds read low 1.02 | S. cerevisiae deletion strains, locus YLR357W, strain rsc2, active compounds read low 1 | S. cerevisiae deletion strains, locus YLR370C, strain arc18, active compounds read low 1.04 | S. cerevisiae deletion strains, locus YLR384C, strain iki3, active compounds read low 1.02 | S. cerevisiae deletion strains, locus YML032C, strain rad52, active compounds read low 0.99 | S. cerevisiae deletion strains, locus YML120C, strain ndi1, active compounds read low 1.03 | S. cerevisiae deletion strains, locus YMR058W, strain fet3, active compounds read low 1.02 | S. cerevisiae deletion strains, locus YMR125W, strain sto1, active compounds read low 1.02 | S. cerevisiae deletion strains, locus YMR129W, active compounds read low 1.04 | S. cerevisiae deletion strains, locus YMR205C, strain PFK2, active compounds read low 1.09 | S. cerevisiae deletion strains, locus YMR231W, strain pep5, active compounds read low 1.03 | S. cerevisiae deletion strains, locus YMR263W, strain SAP30, active compounds read low 0.943 | S. cerevisiae deletion strains, locus YNL071W, strain lat1, active compounds read low 1.01 | S. cerevisiae deletion strains, locus YNL153C, strain GIM3, active compounds read low 0.89 | S. cerevisiae deletion strains, locus YNL209W, strain ssb2, active compounds read low 1.03 | S. cerevisiae deletion strains, locus YNL248C, strain rpa49, active compounds read low 1.02 | S. cerevisiae deletion strains, locus YNL322C, strain KRE1 (second series), active compounds read low 1.05 | S. cerevisiae deletion strains, locus YNR049C, strain mso1, active compounds read low 1.02 | S. cerevisiae deletion strains, locus YNR052C, strain pop2, active compounds read low 0.937 | S. cerevisiae deletion strains, locus YOL012C, strain htz1 0.228 | S. cerevisiae deletion strains, locus YOL147C, strain pex11, active compounds read low 0.995 | S. cerevisiae deletion strains, locus YOR001W, strain rrp6, active compounds read low 1.04 | S. cerevisiae deletion strains, locus YOR070C, strain gyp1, active compounds read low 1.02 | S. cerevisiae deletion strains, locus YOR080W, strain dia2, active compounds read low 1.02 | S. cerevisiae deletion strains, locus YOR083W, strain WHI5, active compounds read low 1.03 | S. cerevisiae deletion strains, locus YOR106W, strain vam3, active compounds read low 0.952 | S. cerevisiae deletion strains, locus YOR144C, strain elg1, active compounds read low 1.02 | S. cerevisiae deletion strains, locus YOR265W, strain rbl2, active compounds read low 1.04 | S. cerevisiae deletion strains, locus YOR290C, strain snf2, active compounds read low 1.07 | S. cerevisiae deletion strains, locus YPL051W, strain arl3, active compounds read low 1 | S. cerevisiae deletion strains, locus YPL078C, strain atp4, active compounds read low 1.04 | S. cerevisiae deletion strains, locus YPL106C, strain sse1, active compounds read low 0.909 | S. cerevisiae deletion strains, locus YPL240C, strain hsp82, active compounds read low 1.03 | S. cerevisiae deletion strains, locus YPL241C, strain CIN2, active compounds read low 0.987
active: S. cerevisiae deletion strains, locus YKL068W, active compounds read low 0.565 | S. cerevisiae deletion strains, locus YKL085W, strain MDH1 (second series), active compounds read low 0.0686 | S. cerevisiae deletion strains, locus YKL085W, strain MDH1, active compounds read low 0.0686 | S. cerevisiae deletion strains, locus YKL160W, strain elf1, active compounds read low 0.0872 | S. cerevisiae deletion strains, locus YKL190W, strain CNB1, active compounds read low 0.575 | S. cerevisiae deletion strains, locus YKR001C, strain vps1, active compounds read low 0.101 | S. cerevisiae deletion strains, locus YLR102C, strain apc9, active compounds read low 0.081 | S. cerevisiae deletion strains, locus YLR113W, strain HOG1, active compounds read low 0.485 | S. cerevisiae deletion strains, locus YLR268W, strain sec22, active compounds read low 0.106 | S. cerevisiae deletion strains, locus YLR330W, strain CHS5, active compounds read low 0.0829 | S. cerevisiae deletion strains, locus YLR342W, strain FKS1 (second series), active compounds read low 0.132 | S. cerevisiae deletion strains, locus YLR371W, strain rom2, active compounds read low 0.0749 | S. cerevisiae deletion strains, locus YLR418C, strain cdc73, active compounds read low 0.166 | S. cerevisiae deletion strains, locus YML016C, strain PPZ1, active compounds read low 0.0683 | S. cerevisiae deletion strains, locus YML124C, strain tub3, active compounds read low 0.779 | S. cerevisiae deletion strains, locus YMR078C, strain ctf18, active compounds read low 0.484 | S. cerevisiae deletion strains, locus YMR223W, strain ubp8, active compounds read low 0.0739 | S. cerevisiae deletion strains, locus YMR307W, strain GAS1, active compounds read low 0.228 | S. cerevisiae deletion strains, locus YNL067W, strain RPL9B, active compounds read low 0.814 | S. cerevisiae deletion strains, locus YNL128W, strain TEP1, active compounds read low 0.196 | S. cerevisiae deletion strains, locus YNL183C, strain NPR1, active compounds read low 0.513 | S. cerevisiae deletion strains, locus YNL233W, strain BNI4, active compounds read low 0.104 | S. cerevisiae deletion strains, locus YNL250W, strain rad50, active compounds read low 0.0998 | S. cerevisiae deletion strains, locus YNL271C, strain bni1, active compounds read low 0.0638 | S. cerevisiae deletion strains, locus YNL298W, strain CLA4, active compounds read low 0.062 | S. cerevisiae deletion strains, locus YNL307C, strain MCK1, active compounds read low 0.072 | S. cerevisiae deletion strains, locus YNL322C, strain KRE1, active compounds read low 0.914 | S. cerevisiae deletion strains, locus YOL006C, strain TOP1, active compounds read low 0.153 | S. cerevisiae deletion strains, locus YOR061W, strain CKA2, active compounds read low 0.155 | S. cerevisiae deletion strains, locus YOR069W, strain VPS5, active compounds read low 0.494 | S. cerevisiae deletion strains, locus YOR136W, strain idh2, active compounds read low 0.0743 | S. cerevisiae deletion strains, locus YOR184W, strain ser1, active compounds read low 0.143 | S. cerevisiae deletion strains, locus YOR231W, strain MKK1, active compounds read low 0.345 | S. cerevisiae deletion strains, locus YOR270C, strain vph1, active compounds read low 1.31 [resistant] | S. cerevisiae deletion strains, locus YOR316C, strain cot1, active compounds read low 0.0634 | S. cerevisiae deletion strains, locus YPL055C, strain LGE1, active compounds read low 0.226 | S. cerevisiae deletion strains, locus YPL256C, strain CLN2, active compounds read low 0.487 | S. cerevisiae deletion strains, locus YPR119W, strain clb2, active compounds read low 0.0719 | S. cerevisiae deletion strains, locus YPR141C, strain kar3, active compounds read low 0.254 | S. cerevisiae deletion strains, locus YPR163C, strain tif3, active compounds read low 0.0765 | S. cerevisiae deletion strains, locus YPR167C, strain met16, active compounds read low 0.0655 | S. cerevisiae deletion strains, strain wtn01, active compounds read low 0.062 | S. cerevisiae strains, strain wild type, active compounds read low 0.196
